KB-3-1 cytotox: kills parental KB-3-1 adenocarcinoma cells; KB-3-1 viability, CellTiter-Glo ATP luminescence, 72 h; Potency, µM (titrated, usually from 46.1 µM), most hits filed as cytotoxic; hit rate 1.4% among 400,000; further: on the % scale 0 is the no-effect control and ±100 the full control effect; nearly all actives have a fitted effect of over 60% in size
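Cytotoxicity in the drug-sensitive parental line KB-3-1 was scored as loss of CellTiter-Glo luminescence following 72 h incubation with compound. Values come from curve fitting of normalized concentration-response data.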
MCF10A rereplic: DNA re-replication induction in MCF 10a cells | Potency, µM (highest dose often 46.1 µM), for the others: at the highest dose activity, positive = re-replication, actives largely listed as activators | MCF 10A DNA re-replication, Hoechst nuclear intensity, 48 h | AID 624296 | hit rate 2.9% among 350,000; further: % of control where 0% means no effect; nearly all actives have a fitted effect of over 50% in size
KB-V1 cytotox: kills drug-selected multidrug resistant KB-V1 cells; hit rate 3.4% among 400,000; KB-V1 MDR cells viability, CellTiter-Glo, 72 h; Potency, µM (titrated, usually from 46.1 µM), usual class: cytotoxic; further: on the % scale 0 is the no-effect control and ±100 the full control effect; nearly all actives have a fitted effect of over 60% in size
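Cells of the MDR subline KB-V1 are plated, dosed with compound at multiple concentrations, and incubated 72 h at 37 degrees C; CellTiter-Glo is then added and luminescence read after 10 min.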
SW480 rerep: DNA re-replication induction in SW480 cells | Potency, µM (top dose mostly 46.1 µM), for the others: at the highest dose re-replication activation, most hits filed as activators | AID 624297 | SW480 DNA re-replication, Hoechst DNA content imaging, 48 h | hit rate 1.8% among 340,000; further: % of control where 0% means no effect; nearly all actives have a fitted effect of over 55% in size
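Image-based read-out: total Hoechst fluorescence of nuclei (405 nm excitation, 500-530 nm emission), with hits raising the fraction of high-intensity nuclei. SW480 colon cells incubated 48 hr with compounds at 37 C.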
HT1080 IDH1KD tx: kills HT-1080 cells with IDH1 knockdown; AID 686971; HT-1080 IDH1 knockdown viability, ATP luminescence, 48 h; Potency, µM (top dose mostly 46.1 µM), for the others: top-dose activity, negative = toxicity, actives largely listed as cytotoxic; hit rate 2% among 360,000;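 further: 0% = DMSO wells and -100% = cell-free medium wells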
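CellTiter-Glo luminescence after 48 h compound exposure at 37 degrees C of IDH1-knockdown HT-1080 cells in 5% FBS RPMI. %Activity scaled between DMSO wells and cell-free media wells, with curves fitted and assigned curve classes.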
HT1080NT lethal: kills 2HG-producing HT-1080-NT fibrosarcoma cells; HT-1080-NT fibrosarcoma viability, CellTiter-Glo ATP luminescence, 48 h; AID 686970; hit rate 1.6% among 360,000; Potency, µM (top dose mostly 46.1 µM), inactives show at the highest dose activity, negative = less viability, most hits filed as cytotoxic;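 further: NT is the 2HG producing partner of a matched IDH1 knockdown line; 0% = DMSO-treated cells and -100% = media-only wells without cells; nearly all actives have a fitted effect of over 55% in size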
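Fibrosarcoma NT cells, 750 per well in 5% FBS RPMI, were exposed to compound for 48 hours. Viability: CellTiter-Glo luminescence.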
Starred values were filed as active, the others as inactive; i = inactive; ? = inconclusive; . = no result shown; ! = not active in a repeat; [ ] = another dose, or the depositor's remark. Sampled rows, rich in hits. Any-hit rate of the full collection: about 7.9%. The call rests on the fitted dose curve; in most records, active means well fitted curve in the direction sought with a large enough effect; inconclusive means small, poorly fitted or top-dose-only effect, or another doubt; inactive means no such curve, though single readings can be large; an effect the other way counts as inactive or inconclusive. Potency means the concentration at half of the fitted maximal effect.

SMILES | KB-3-1 cytotox | MCF10A rereplic | KB-V1 cytotox | SW480 rerep | HT1080 IDH1KD tx | HT1080NT lethal
CCOC(=O)N1CCN(S(=O)(=O)N2CCCC(C(=O)NC(C)c3ccccc3)C2)CC1 (stereo not given) | i | 2% | i | -15% | -2% | 17%
Cc1ccccc1Nc1nn2c(=O)c3ccccc3nc2s1 | i | ? | i | -13% | 3% | 4%
C=CCc1cc(Cl)ccc1OCCCNC(C)CC (stereo not given) | ? | ? | 13µM* | 18% | ? | ?
C/C(=N\Nc1nc2ccccc2[nH]1)c1ccc(Cl)s1 | ? | ? | 21µM* | 1% | ? | ?
Cc1cc2[nH]c(=S)[nH]c2cc1C | ? | 12% | i | -1% | -2% | 3%
O=C(CSc1nc2ccccc2c(=O)n1Cc1ccco1)NCc1ccco1 | i | ? | i | -3% | 8%[9.24 µM] | -8%
O=[N+]([O-])c1cccc(CP(=O)(c2ccccc2)c2ccccc2)c1 | i | 12% | 21µM* | 2% | -8% | -8%
CN(Cc1ccc(O)cc1)C1CCCCC1 | i | 6% | i | 0% | -11% | 4%
COc1ccc(-c2cc(C(=O)Nc3cc(OC)c(OC)c(OC)c3)[nH]n2)c(C)c1 | ? | . | i | . | 15% | ?
CCC(=O)c1ccc(OCC(=O)OCC(=O)N2c3ccccc3CC2C)cc1 (stereo not given) | i | ? | i | -54% | 7% | 1%
COc1ccc(Cl)cc1NC(=O)CNC(c1ccccc1)c1ccccc1 | ? | ? | 15µM* | ? | -9% | -28%
Cc1cccc(NC(=O)Cn2nc(N3CCN(c4ccccc4)CC3)ccc2=O)c1C | i | . | i | . | . | .
COc1ccc(C(=O)N2CCN(c3ccc([N+](=O)[O-])c(NCCc4ccc(OC)c(OC)c4)c3)CC2)cc1 | ? | 17% | ? | -5% | ? | 1.2µM*
CC(C)c1ccc(S(=O)(=O)/N=C2/C=C(Sc3ncn[nH]3)C(=O)c3ccccc32)cc1 | i | 3.3µM* | ? | 10µM* | 4.6µM* | 2.9µM*
COc1cccc(N2CCN(C(=O)C3CCCN(S(=O)(=O)c4ccc5c(c4)oc(=O)n5C)C3)CC2)c1 (stereo not given) | 12µM*! | 1% | i | -26% | -5% | 12%
CCN(CC)c1ccc(C2C(C(N)=O)=C(C)Nc3nc(SCc4ccccc4Cl)nn32)cc1 (stereo not given) | i | . | ? | . | . | .
CCOC(=O)N1CCN(c2c(N3CC=C(c4ccccc4)CC3)c(=O)c2=O)CC1 | i | -9% | i | -4% | -15% | 0%
Cc1oc(-c2ccc(Cl)cc2)nc1CN1CCC(C(=O)NCC2CCCO2)CC1 (stereo not given) | i | -3% | ? | 10% | -8% | -10%
Cc1ccc(OCC(=O)NCCS(=O)(=O)N2CCN(c3ccccc3)CC2)cc1 | i | 1% | i | -4% | 6% | -2%
Cc1cc(-c2nnc(SCC(=O)N3C(C)CCCC3C)o2)no1 (stereo not given) | i | ? | i | 6.5µM* | 10% | 9%
c1ccc(NCc2cccnc2)cc1 | i | -5% | i | -4% | 0% | -5%
NC(=S)NN=C1CCCCCCCC1 | 18µM* | -7% | i | -5% | -1% | -2%
CCOC(=O)/C(C#N)=C/c1cc(C)n(-c2ccccc2)c1C | i | ? | 9.2µM* | 0% | 12% | 4%
CCOC(=O)N1CCN(C(=S)Nc2ccccc2C(C)C)CC1 | i | -17% | i | -31% | 2% | 13%
COc1ccc(N2CCN(C(=O)CCCOc3cc(=O)n(C)c4ccccc34)CC2)cc1 | i | 16% | 8.2µM* | 0% | 4% | -4%
COc1ccc(C2c3c(ccc4ccccc34)Oc3ncn4nc(Cc5ccccc5)nc4c32)cc1OC (stereo not given) | i | -3% | i | 4% | ? | -3%
O=C(Nc1cccc(Oc2ccccc2)c1)C1Cc2c(-c3cccc(F)c3)ccnc2O1 (stereo not given) | i | . | i | . | -17% | -3%
